Results on ten compounds are retold here after PubChem BioAssay (Tox21).

Molecules are shown by their SMILES. Results filed as inconclusive are left out. The source made the active and inactive calls. Unless noted, the call rests on the fitted dose curve; in most records, active means well fitted curve in the direction sought with a large enough effect in the repeat runs; inconclusive means weak or mixed curves; inactive means no such curve, though single readings can be large; an effect the other way counts as inactive or inconclusive.

Assay [1] is described as follows: qHTS assay to identify small molecule agonists of the vitamin D receptor (VDR) signaling pathway - cell viability counter screen (AID 743224). Further: nearly all actives have a fitted effect of over 50% in size. Further: potency means the concentration at half of the fitted maximal effect. The procedure, abridged: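 Compounds were pin-transferred onto VDR-bla cells plated 4 h earlier; following 16 h incubation at 37C, cell viability was quantified by CellTiter-Glo luminescence after 30 min at room temperature.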

Assay [2] is described as follows: qHTS assay to identify small molecule antagonists of the vitamin D receptor (VDR) signaling pathway - cell viability counter screen (AID 743225). Further: nearly all actives have a fitted effect of over 50% in size. Further: potency means the concentration at half of the fitted maximal effect. The procedure, abridged: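 Compounds were pinned onto VDR-bla HEK 293T cells together with 1-alpha,25-dihydroxyvitamin D3 at 3 nM final. After 16 h at 37C and 5% CO2 plus the reporter readout, cell viability was measured by CellTiter-Glo luminescence (30 min, room temperature).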

The nature of assay [3]: qHTS assay to identify small molecule agonists of the NFkB signaling pathway - cell viability counter screen (AID 1159515; calls by dose curve; further: nearly all actives have a fitted effect of over 55% in size; further: potency means the concentration at half of the fitted maximal effect). The gist of the method:
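Parallel cytotoxicity counter screen in ME-180 cells carrying an NFkB-response-element beta-lactamase reporter, 2,000 cells/well. Compound exposure lasted 5 hr at 37 C, 5% CO2. Cell viability was quantified by CellTiter-Glo luminescence.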

Assay [4] can be described thus: qHTS assay to identify small molecule agonists of the endoplasmic reticulum stress response signaling pathway - cell viability counter screen (AID 1159517; calls by dose curve; further: nearly all actives have a fitted effect of over 50% in size; further: potency means the concentration at half of the fitted maximal effect). The procedure, abridged: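 After overnight attachment, ESRE-bla HeLa cells were treated with Tox21 library compounds for 5 hr. CellTiter-Glo luminescence, read 30 min post-addition at room temperature, reported viability.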

Assay [5] in a line: qHTS assay to identify small molecule antagonists of the retinoid-related orphan receptor gamma (ROR-gamma) signaling pathway - cell viability counter screen (AID 1159520). Further: nearly all actives have a fitted effect of over 50% in size. Further: potency means the concentration at half of the fitted maximal effect. The gist of the method: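 Cytotoxicity was read from cellular ATP (CellTiter-Glo luminescence) after 16 hr at 37 C with 1 uM doxycycline induction. The inducer was added 2 hr after compound transfer to Tet-on ROR gamma CHO cells.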

In assay [6] the target is Nuclear receptor ROR-gamma (Homo sapiens) (UniProt P51449). Nature of the assay: qHTS assay to identify small molecule antagonists of the retinoid-related orphan receptor gamma (ROR-gamma) signaling pathway (AID 1159521; further: nearly all actives have a fitted effect of over 50% in size; further: potency means the concentration at half of the fitted maximal effect). The procedure, abridged:
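Test compounds were applied to Tet-on RORγ CHO cells 2 h ahead of doxycycline hyclate (1 uM final). Luciferase reporter activity was quantified by luminescence after 16 h at 37 C and 5% CO2.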

The nature of assay [7]: qHTS assay to identify small molecule agonists of the AP-1 signaling pathway - cell viability counter screen (AID 1159525; calls by dose curve; further: nearly all actives have a fitted effect of over 55% in size). The gist of the method:
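Intracellular ATP by Cell Titer Glo luminescence (30 min, RT) in the same ME-180 AP-1-bla wells after the 5 h compound exposure at 37 °C. Normalised to tetra n-octyl ammonium bromide and DMSO controls.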

A short description of assay [8]: qHTS assay to identify small molecule antagonists of the retinoid acid receptor (RAR) signaling pathway - cell viability counter screen (AID 1159551). Further: nearly all actives have a fitted effect of over 35% in size. Further: potency means the concentration at half of the fitted maximal effect. The gist of the method: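 ATP-based viability, C3RL4 cells, 6 h at 37 C with 1 uM final retinol co-added after compound; luminescence read 30 min post CellTiter-Glo, RT.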
Assay [9] in a line: qHTS assay to identify small molecule antagonists of the retinoic acid receptor (RAR) signaling pathway (AID 1159552; further: nearly all actives have a fitted effect of over 50% in size; further: potency means the concentration at half of the fitted maximal effect). The procedure, abridged: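 Test chemicals and DMSO controls were pin-transferred onto C3RL4 cells a day after seeding; retinol (1 uM final) followed at once. Luminescent reporter output was quantified after 6 hr of co-incubation and 30 min with detection reagent.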

Assay [10] in a line: qHTS assay to identify small molecule agonists of the retinoic acid receptor (RAR) signaling pathway (AID 1159553). Further: potency means the concentration at half of the fitted maximal effect. The gist of the method:
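Quantitative high-throughput format: the Tox21 10K library was tested on C3RL4 RARE-luciferase cells for 6 hr at 37 C and 5% CO2, with luminescence measured after a 30 min room-temperature reagent step.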

Assay [11] deals with Retinoic acid receptor RXR-alpha (Homo sapiens) (UniProt P19793). The assay can be described thus: qHTS assay to identify small molecule agonists of the RXR signaling pathway (AID 1159527; calls by dose curve; further: nearly all actives have a fitted effect of over 35% in size; further: potency means the concentration at half of the fitted maximal effect). The gist of the method: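 Using 9-cis retinoic acid as the reference agonist, chemicals were tested in HEK 293T cells […] for 16 hr; substrate loading lasted 2 hr at room temperature.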

A short description of assay [12]: qHTS assay to identify small molecule agonists of the RXR signaling pathway - cell viability counter screen (AID 1159529). Further: nearly all actives have a fitted effect of over 50% in size. Further: potency means the concentration at half of the fitted maximal effect. The procedure, abridged:
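Compounds dissolved in DMSO were pinned onto HEK 293T cells carrying a beta-lactamase reporter under RXR-alpha control and incubated 16 hr. Cytotoxicity was then quantified by CellTiter-Glo luminescence.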

Assay [13] in a line: qHTS assay to identify small molecule agonists of the AP-1 signaling pathway (AID 1159526; calls by dose curve).
A short description of assay [14]: qHTS assay to identify small molecule antagonists of the estrogen related receptor (ERR) signaling pathway - cell viability counter screen (AID 1224818).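 Further: potency means the concentration at half of the fitted maximal effect; viability measured after 17.5 h of compound exposure.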 The gist of the method: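 Quantitative high-throughput viability counter screen in ERR cells. Compounds (DMSO) incubated 17.5 h at 37 C; read-out was CellTiter-Fluor fluorescence.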
Assay [15] is described as follows: qHTS assay to identify small molecule agonists of the estrogen related receptor (ERR) signaling pathway (AID 1224820). The gist of the method: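 Luminescence readout (One-Glo, 30 min RT) from NTP-supplied ERR cell line exposed to compounds for 18 h at 37 C. Cells seeded 2,000 per well and pre-incubated 6 h before pin-tool compound transfer.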
Assay [16] is described as follows: qHTS assay to identify small molecule antagonists of the estrogen related receptor signaling pathway with the pleiotropic PPARgamma coactivator (PGC) cell viability counter screen (AID 1224822; further: potency means the concentration at half of the fitted maximal effect). The gist of the method: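 Cytotoxicity in the PGC/ERR cell line is assessed with CellTiter-Fluor, read as fluorescence intensity 30 min after reagent addition, following 17.5 h compound treatment at 37 C.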

The nature of assay [17]: qHTS assay to identify small molecule agonists of the estrogen related receptor signaling pathway with the pleiotropic PPARgamma coactivator (PGC) (AID 1224823). The gist of the method:
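Luminescence readout (One-Glo, 30 min RT) from PGC/ERR cell line treated 18 h at 37 C with pin-tool-delivered DMSO compound solutions; cells plated 6 h before dosing. Quantitative HTS format.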

Retinoic acid receptor RXR-alpha (Homo sapiens), sequence (P19793 whole entry, looked up): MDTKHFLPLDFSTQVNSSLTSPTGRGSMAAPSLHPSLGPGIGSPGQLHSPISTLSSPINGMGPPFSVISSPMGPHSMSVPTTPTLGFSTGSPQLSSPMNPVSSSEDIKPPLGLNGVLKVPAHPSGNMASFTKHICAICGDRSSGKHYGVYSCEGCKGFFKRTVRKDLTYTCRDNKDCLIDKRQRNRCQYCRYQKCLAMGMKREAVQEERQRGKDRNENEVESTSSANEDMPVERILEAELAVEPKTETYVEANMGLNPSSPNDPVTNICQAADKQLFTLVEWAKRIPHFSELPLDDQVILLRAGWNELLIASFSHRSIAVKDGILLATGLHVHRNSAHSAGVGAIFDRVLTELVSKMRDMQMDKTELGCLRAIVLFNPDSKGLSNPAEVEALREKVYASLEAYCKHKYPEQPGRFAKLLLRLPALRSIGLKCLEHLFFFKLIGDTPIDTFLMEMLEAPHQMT

Take `CCC1OCC(COc2ccc(Oc3ccccc3)cc2)O1` (centres undefined): the values for the Potency in [1] and in assay [10] were 49 µM (active) and 3.44 µM (active), respectively. Moreover, the Potency result in [2], in assay [3], in assay [4], in [5], in assay [6] and in assay [7] was “inactive” in each case. Further, the Potency result in [8] and in [9] was “inactive” each time.

On to `Clc1ccc2cc3ccccc3cc2c1`, for which the Potency result in assay [1], in assay [2], in assay [3], in [4], in assay [5] and in assay [6] was “inactive” each time. Moreover, the Potency result in assay [12], in assay [8] and in assay [9] was “inactive” in each case. Also, the Potency in [11] was 54.9 µM (active).

In the case of `COc1cc(/C=C/C(=O)O[C@H]2CC[C@]34C[C@]35CC[C@]3(C)[C@@H]([C@H](C)CCC=C(C)C)CC[C@@]3(C)[C@@H]5CC[C@H]4C2(C)C)ccc1O`, the Potency entry in [1], in assay [2], in assay [3], in assay [4], in assay [5] and in assay [6] was “inactive” throughout. Moreover, the Potency result in assay [11], in assay [12], in assay [8], in assay [9] and in assay [10] was “inactive” in each case.

Consider `CC(C)c1ccc2c(c1)CC[C@H]1[C@](C)(CN)CCC[C@]21C`, for which the Potency was 17.4 µM (active) in [1]; 43.6 µM (active) in assay [2]; 19.5 µM (active) in [3]; 9.77 µM (active) in assay [4]; 30.6 µM (active) in assay [5]; 30.6 µM (active) in [6]. In addition, in assay [12], the Potency was 21.9 µM (active).

For `Nc1ccc2cc(S(=O)(=O)O)cc(O)c2c1N=Nc1ccccc1C(F)(F)F`, the Potency entry in assay [1], in assay [2], in [3], in assay [4], in assay [5] and in assay [7] was “inactive” in each case. Moreover, the Potency result in assay [13], in assay [12], in assay [9] and in assay [10] was “inactive” each time.

As to `O=c1[nH]sc2ccccc12`, the Potency is 12.3 µM (active) in assay [1]; 49 µM (active) in assay [3]; 54.9 µM (active) in [4]; 21.7 µM (active) in assay [5]; 17.2 µM (active) in assay [6]; 19.5 µM (active) in [12]. The Potency in assay [9] was 17.2 µM (active).

In the case of `[O-][n+]1ccccc1SSc1cccc[n+]1[O-]`, the Potency in assay [1] is 0.164 µM (active); in assay [3] it was 0.233 µM (active); in assay [4] it was 4.14 µM (active); in assay [5], 0.103 µM (active); in [6], 0.058 µM (active); in [12], 0.165 µM (active). For the same compound, in [9], the Potency was 0.092 µM (active).

Consider `N=C1N=C(N)c2cc3ccccc3cc21`, for which the Potency in assay [1] is 49 µM (active); in assay [3] it was 49 µM (active); in assay [4] it was 8.71 µM (active); in assay [5], 30.6 µM (active); in [6], 30.6 µM (active); in assay [12], 49 µM (active). Moreover, the values for the Potency in assay [9], in assay [14] and in [16] were 43.3 µM (active), 25.3 µM (active) and 20.9 µM (active), respectively. The compound was classed as inactive in [15] and in assay [17].

In the case of `[Cl][Bi]([Cl])([c]1ccccc1)([c]1ccccc1)[c]1ccccc1`, the Potency in [1] is 3.87 µM (active); in assay [2], 2.44 µM (active); in assay [3] it was 54.6 µM (active); in assay [4], 38.7 µM (active); in assay [5], 12.1 µM (active); in assay [6] it was 2.16 µM (active). Further, the Potency in [12] was 2.74 µM (active); in assay [8] it was 54.2 µM (active); in [9] it was 3.83 µM (active).

Turning to `Nc1c(Cl)cc(Cl)cc1Cl`, the Potency entry in [1], in [2], in [3], in [4], in [5] and in [7] was “inactive” each time. Also, the Potency result in assay [13], in assay [12], in assay [8], in assay [9] and in [10] was “inactive” in each case. Besides, the Potency in assay [11] is 12.1 µM (active).
